G9a block: inhibitors of human histone lysine methyltransferase G9a; Q96KQ7; G9a H3K9 monomethylation, AlphaScreen, 2 h; Potency, µM (doses to about 102 µM), inactives show at the top dose activity, negative = inhibition, usual class: inhibitors; 8.8% of 350,000 active; AID 504332; also: % is scaled to controls: 0 for no effect and ±100 for the full control effect; nearly all actives have a fitted effect of over 75% in size
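Readings reflect AlphaScreen signal from monomethyl-H3K9 antibody detection. HMT at 20 nM; substrate b-H3K9 500 nM; cofactor SAM 20 uM; 2 h RT reaction; compounds tested as titrations in qHTS with 15 min preincubation.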
JMJD2A Tudor inh: blocks the human JMJD2A Tudor domain; O75164; AlphaScreen JMJD2A-Tudor / H3K4me3 peptide binding; Potency, µM (top dose mostly 114 µM), without a hit: at the highest dose activity change, negative = inhibition, hits mostly inhibitors; 4.4% of 390,000 active; AID 504339; also: % is scaled to controls: 0 for no effect and ±100 for the full control effect; nearly all actives have a fitted effect of over 50% in size
ALOX12 inh: inhibitors of human 12S-lipoxygenase ALOX12; purified 12hLO, xylenol orange hydroperoxide absorbance; P18054; 1.1% of 580,000 active; Potency, µM (titrated, usually from 108 µM), for the others: at the highest dose activity change, negative = inhibition, hits mostly inhibitors; also: % is scaled to controls: 0 for no effect and ±100 for the full control effect
Target sequence (P18054 whole entry, looked up): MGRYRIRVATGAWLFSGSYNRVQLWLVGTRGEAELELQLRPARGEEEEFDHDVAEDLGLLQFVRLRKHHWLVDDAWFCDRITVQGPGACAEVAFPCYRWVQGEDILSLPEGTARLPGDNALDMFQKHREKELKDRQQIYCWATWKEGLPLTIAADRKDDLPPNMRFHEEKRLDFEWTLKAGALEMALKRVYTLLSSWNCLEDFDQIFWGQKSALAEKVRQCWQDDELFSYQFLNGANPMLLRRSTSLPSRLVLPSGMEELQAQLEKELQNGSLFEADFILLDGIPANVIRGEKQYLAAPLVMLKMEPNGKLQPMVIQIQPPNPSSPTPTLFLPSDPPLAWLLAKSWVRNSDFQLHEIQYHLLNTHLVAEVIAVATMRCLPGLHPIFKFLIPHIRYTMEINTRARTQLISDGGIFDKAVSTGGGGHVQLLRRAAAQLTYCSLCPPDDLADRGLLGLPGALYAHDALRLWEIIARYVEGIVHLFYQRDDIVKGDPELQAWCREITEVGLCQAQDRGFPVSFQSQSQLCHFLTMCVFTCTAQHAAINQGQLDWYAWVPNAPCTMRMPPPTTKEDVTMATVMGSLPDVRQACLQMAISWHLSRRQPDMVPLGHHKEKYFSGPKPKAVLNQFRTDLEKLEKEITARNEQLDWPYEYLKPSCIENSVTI
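Purified human 12hLO at 150 nM in 25 mM Hepes, 0.01% Triton X-100, pH 7.0, preincubated 15 min at room temperature with compound. Reaction started with 40 uM arachidonic acid, 30 min at room temperature. Hydroperoxide measured by Fe-xylenol orange, 573/405 nm absorbance ratio.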
HP1b binding inh: inhibitors of HP1-beta chromodomain binding to methylated histone tails. AlphaScreen HP1-beta / biotin-H3K9me3 peptide binding. Potency, µM (top dose mostly 114 µM), for the others: at the highest dose activity change, negative = inhibition, usual class: inhibitors. 0.56% of 390,000 active. AID 540317; also: nearly all actives have a fitted effect of over 70% in size
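HP1-beta protein (50 nM final) preincubated 30 min at room temperature with biotinylated H3(1-18)K9me3 peptide (50 nM) in PBS pH 7.4, 0.01% Tween-20, then compound added for 30 min. AlphaScreen streptavidin donor/nickel chelate acceptor beads (10 ug/mL final), 30 min dark, luminescence read.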
BAZ2B block: inhibitors of human BAZ2B bromodomain. Q9UIF8. AlphaScreen BAZ2B-H3K14Ac peptide displacement. Potency, µM (highest dose often 114 µM), without a hit: at the highest dose activity change, negative = inhibition, usual class: inhibitors. 4.4% of 360,000 active. AID 504333; also: % is scaled to controls: 0 for no effect and ±100 for the full control effect; nearly all actives have a fitted effect of over 60% in size
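BAZ2B 50 nM plus b-H3(5-23)K14Ac 50 nM, PBS pH 7.4/0.01% Tween-20, 30 min RT; compound added (max 110 uM), 30 min RT; streptavidin donor/Ni-chelate acceptor beads 10 ug/mL final, 20 min dark; AlphaScreen read.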
Sfp inh: inhibitors of Bacillus subtilis Sfp phosphopantetheinyl transferase; Q9F4F7; Biochemical Sfp PPTase activity, qHTS; Potency, µM, for inactives: largest response in the series, negative = inhibition, actives largely listed as inhibitors; 3.5% of 310,000 active;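 also: the enzyme is Sfp with the accession as filed and its product quenches rhodamine fluorescence; 0% = enzyme reaction without inhibitor and -100% = no enzyme wells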
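Sfp 15 nM + cpd, 15 min RT; start w/ rhodamine-CoA 5 uM, BHQ-2-YbbR 12.5 uM (final); 50 mM Hepes pH 7.6, 10 mM MgCl2, 0.01% NP-40, 0.01% BSA; read 525/598 nm at 0 and 30 min.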
The depositor's hits bear a star; ? = inconclusive; . = no result given; [ ] = another dose, or the depositor's remark. Only some compounds are listed: those with a hit (about 8.7% of all), similar ones and a draw of the others. Calls follow the shape of the dose curve; as a rule, active = well fitted curve in the direction sought with a large enough effect; inconclusive = small, poorly fitted or top-dose-only effect, or another doubt; inactive = no such curve, though single readings can be large; an effect the other way counts as inactive or inconclusive. Potency is read from the fitted curve at half-maximal effect.

SMILES | G9a block | JMJD2A Tudor inh | ALOX12 inh | HP1b binding inh | BAZ2B block | Sfp inh
S=c1[nH]nc(-c2ccco2)n1-c1ccc(Cl)cc1 | ? | 32µM* | 40µM* | -8% | -15% | -15%
CN(CCCC[C@H](CNCc1ccc(-c2ccccc2)cc1)N1C[C@H](c2ccccc2)N(CCc2ccc(Cl)c(Cl)c2)C(=O)C1=O)Cc1ccc(-c2ccccc2)cc1 | ? | . | . | . | ? | 22µM*
C=CCNc1nnc(-c2cccc3ccccc23)o1 | . | 11µM* | . | . | . | .
COC(=O)C1CCN(C(=O)CC[C@H]2CNC(=O)[C@@H]3[C@@H](CCN3Cc3ccc(OC)cc3)N2C)CC1 | . | . | 31% | . | . | .
O=C(CN1CC(=O)Oc2ccccc21)OCC(=O)c1ccccc1 | ? | 20µM* | -24% | 45% | 13µM* | ?
O=S(=O)(Cc1ccccc1)N1CCC(OC2CCN(Cc3ccccc3)CC2)CC1 | . | . | 8% | . | . | .
O=[N+]([O-])c1cc(F)c2cccnc2c1O | 8.9µM* | 10µM* | -7% | 11% | 11µM* | ?
O=C(O)CCCCCNC(=O)C(=O)C1C(=O)Nc2ccccc21 (configuration not stated) | 25µM* | -4%[11.4 µM] | -7% | 61% | ? | -5%
Cc1[nH]n(-c2ccc(Br)cc2)c(=O)c1C=Nc1ccc(S(=O)(=O)Nc2nccs2)cc1 | 25% | ? | 1% | 19% | ? | -14%
CCCC1(C)C(C#N)(C#N)C1(C#N)C#N | 8.9µM* | . | . | . | . | .
Cc1ccc(C)c(NC(=S)NCCc2c[nH]c3ccccc23)c1 | ? | ? | ? | ? | 45µM* | 20%
COc1cc(/C=C/C(=O)C2C(=O)C=C(C)OC2=O)cc(Cl)c1OC(F)F (configuration not stated) | . | . | 14µM* | . | . | .
CCOc1ccc(C(=O)NC(=S)Nc2ccc(N3CCCCC3)cc2)cc1[N+](=O)[O-] | 6.3µM* | ? | ? | 11µM* | 8.9µM* | 20µM*
CSc1nsc(SCC(=O)Nc2ccc(Cl)c(C(=O)O)c2)n1 | 50µM* | -4% | -18% | 5% | -12% | 2%
Cc1cccn2cc(CN3CCN(S(=O)(=O)c4cccc(C(F)(F)F)c4)CC3)nc12 | . | . | 1% | . | . | .
CCN(c1ccc(OC)cc1)S(=O)(=O)c1nnc(NC(=O)COc2ccc(C)cc2)s1 | . | -12% | . | 31% | -10% | 6%
COc1ccc(C)cc1-n1c(=O)c2ccccc2c2ccccc2c1=O | 18µM* | -7% | -4% | 28% | ? | 10%
Cc1ccc(C)n1-c1ccc(C(=O)O)cc1 | 8.9µM* | . | . | . | 13µM* | -14%
COc1ccc2nc(C)cc(Nc3ccc(N4CCN(C)CC4)cc3)c2c1 | 45µM* | -36% | 4% | 14% | ? | 0%
Cc1cccc(Cn2c(NCC3CCCO3)nc3c2c(=O)n(C)c(=O)n3C)c1 (configuration not stated) | . | . | 6% | . | . | .
O=C(NCc1ccco1)c1ccc(S(=O)(=O)N2CCCCC2)cc1 | -1% | -10% | -2% | 29% | -11% | 10%
CCC(C(=O)NCCn1ccn2nc(-c3ccc(OC)cc3)cc2c1=O)c1ccccc1 (configuration not stated) | . | . | 7% | . | . | .
CSc1cccc(NC(=O)c2ccc3c(c2)CCC3)c1 | . | . | 19% | . | . | .
COCC1CN(S(=O)(=O)c2cc(F)ccc2OC)CC12CCNCC2 (configuration not stated) | . | . | 48% | . | . | .
COc1ccc(C2C=C(c3ccc(Br)s3)Nc3ncnn32)cc1OC (configuration not stated) | 11µM* | . | . | . | ? | 56µM*
SMILES | G9a block | JMJD2A Tudor inh | ALOX12 inh | HP1b binding inh | BAZ2B block | Sfp inh
O=C(c1ccncc1)c1ccc(N2CCN(C3CC(=O)N(Cc4cccs4)C3=O)CC2)cc1 (configuration not stated) | 1% | -17% | -11% | 41% | -17% | 9%
O=C1C2CCCN2c2ccc(S(=O)(=O)N3CCOCC3)cc2N1Cc1ccccc1F (configuration not stated) | . | -10%[57.1 µM] | . | 44% | 2% | 15%
O=C(N/N=C/c1ccccc1)c1ccco1 | -3% | 10% | 0% | 18% | -3% | 19%
COc1cc(C(C)=O)ccc1OCc1cn(CC(=O)c2ccc(O)cc2)nn1 | . | 22µM* | ? | 41% | . | .
CCOC(=O)C1CCCN(C(=O)Cc2ccc(OC)c(OC)c2)C1 (configuration not stated) | 20%[59 µM] | -24% | 0% | 13% | 9% | 13%
Cc1ccc(Cn2c(-n3nc(C)cc3C)nc3c2c(=O)[nH]c(=O)n3C)cc1 | -1% | -3% | -8% | 28% | -4% | 11%
CCN(CC)c1ccc(O)c(C=Nc2ccc(C)c(C)c2)c1 | -48% | 8% | 0% | 31% | -28% | -2%
CC(=O)N1CCN(C(=S)c2cccc([N+](=O)[O-])c2)CC1 | ? | -4% | -28% | -3% | 1% | -15%
CC(C)CS(=O)(=O)Nc1ccc([C@H]2OCC(=O)N[C@@H]2CO)cc1 | . | . | 12%[176 µM] | . | . | .
Cc1ccc([N+](=O)[O-])c2c1C(N1CCCC1)C(C)(C)O2 (configuration not stated) | 11µM* | -31% | ? | 7% | ? | 1%
CCN1C(=O)C2(CCN(S(=O)(=O)c3ccc(C(F)(F)F)cc3)CC2)c2ccccc21 | . | . | 55% | . | . | .
COc1ccc2cc(C(=O)/C=C/c3cccs3)ccc2c1 | . | . | -16% | . | . | .
O=C(NCc1ccccn1)c1cc(S(=O)(=O)C2CCS(=O)(=O)C2)ccc1F (configuration not stated) | . | . | -1% | . | . | .
COc1ccc(S(=O)(=O)Oc2ccc3ccccc3c2)cc1 | 134%[59 µM] | 89% | 22% | 174% | 97% | 7%
CCCC(=O)Nc1nnc(S(=O)(=O)N(C)Cc2ccco2)s1 | ? | ? | . | -13%[57 µM] | ? | 45µM*
OCCN(C=NC1=NN(c2cccc(C(F)(F)F)c2)CC1)CCO | . | ? | ? | -9% | -8% | -12%
CC1(C)CC(=O)C2=C(C1)OC(N)=C(C#N)C2c1ccc(-c2cc(Cl)ccc2Cl)o1 (configuration not stated) | . | . | 11% | . | . | .
O=C(Nc1ccc(-c2nnc3n2CCCC3)cc1)c1ccccc1F | . | . | 54% | . | . | .
COc1ccc(-c2cc3ccc(OCc4nn[nH]n4)cc3oc2=O)cc1OC | 45µM* | -17% | ? | 60% | -6% | 26%
COc1ccc(NC(=O)COc2ccc(C(C)C)cc2)c2cccnc12 | . | . | 8% | . | . | .
COC(=O)c1cc(=O)n(Cc2ccco2)c(=Nc2ccc(F)c(Cl)c2)s1 | 35µM* | ? | 22% | -21% | ? | ?
CC(=O)c1c(N2CCCC2)[nH]c(-c2ccccc2)nc1=S | ? | -22% | 45µM* | 4% | ? | -6%
Cc1ccc(C)c(-n2sc3ccc(F)cc3c2=O)c1 | -1%[0.501 µM] | 14µM* | 1.6µM* | -25% | 18µM* | .
Fc1ccc2c(c1)C1C=CCC1C(c1cc3c(cc1Br)OCO3)N2 (configuration not stated) | -39%[12.7 µM] | 45µM* | ? | -24% | -36%[57.1 µM] | ?

Assay outcomes (PubChem BioAssay)
